Records with an inconclusive call do not appear. Active and inactive are the calls of the source. Rule for the calls: active = hit-call score of the fitted dose curve at least 0.9, where 1 is the maximum; inconclusive = response in the unintended direction; inactive = score below 0.9.

Chain of Cellular tumor antigen p53 (Homo sapiens) (P04637 whole entry, looked up): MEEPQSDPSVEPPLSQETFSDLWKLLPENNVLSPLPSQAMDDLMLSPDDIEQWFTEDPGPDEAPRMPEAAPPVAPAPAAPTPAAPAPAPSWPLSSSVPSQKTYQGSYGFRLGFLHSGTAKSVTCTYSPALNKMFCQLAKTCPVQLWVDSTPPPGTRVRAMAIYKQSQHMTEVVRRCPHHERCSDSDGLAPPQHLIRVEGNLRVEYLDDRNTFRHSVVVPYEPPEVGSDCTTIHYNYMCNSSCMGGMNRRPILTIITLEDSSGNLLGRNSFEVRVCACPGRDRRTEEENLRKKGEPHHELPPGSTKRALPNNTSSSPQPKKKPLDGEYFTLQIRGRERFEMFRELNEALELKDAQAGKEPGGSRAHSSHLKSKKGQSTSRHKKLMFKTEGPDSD

This test deals with Cellular tumor antigen p53 (Homo sapiens) (UniProt P04637). Briefly: TOX21_p53_BLA_p2_ratio: Tox21 HCT-116 p53 Agonism Beta-lactamase Assay, Ratio, Phase 2 (AID 2283592). The procedure, abridged:
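Cleaved-to-uncleaved substrate ratio (460 vs 530 nm) measured in HCT116 cells with an inducible beta-lactamase reporter linked to p53 activity. Compounds incubated 16 h at 37C before 2 h room-temperature CCF4-AM loading.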
Take `CNC(=O)[C@H](Cc1c[nH]c2ccccc12)NC(=O)[C@@H](CC(=O)NO)CC(C)C`: the outcome was inactive. Take `CCN(CC)CCNC(=O)COc1ccc(OC)cc1`: the result was inactive.

On to `C1CCCNCCC1`, for which the outcome was inactive. Regarding `CCCOC(=O)c1ccccc1O`, the result was inactive. As for `O=C(O)COc1ccccc1/C=N/NC(=O)c1ccncc1`, the outcome was inactive. On to `Cc1cc(C)cc([N+](=O)[O-])c1`, for which the outcome was inactive. Regarding `COC(=O)C(C)O` (centres undefined), the result was inactive. For `CCNC(=O)C1CC(C)CCC1C(C)C` (centres undefined), the result was inactive. As for `C=CC[N@@+]12CC[C@@]34c5ccccc5N5/C=C6/[C@H]7C[C@H]8[C@@]9(CC[N@@+]8(CC=C)C/C7=C/CO)c7ccccc7N(/C=C(/[C@@H](C[C@@H]31)/C(=C\CO)C2)[C@H]54)[C@@H]69`, the result was inactive.

Take `NS(=O)(=O)c1cc(-c2nn[nH]n2)c(NCc2cccs2)cc1Cl`: the result was inactive. Take `O=C(O)CP(=O)(O)O`: the outcome was inactive. On to `CCOC(=O)CC(=O)C(=O)OCC`, for which the result was inactive.

For the compound `COc1cc(C(=O)NC2CCCNC2)cc(OC)c1OC` (centres undefined), the result was inactive. As for `CN(CCOc1ccc(NS(C)(=O)=O)cc1)CCc1ccc(NS(C)(=O)=O)cc1`, the outcome was inactive. In the case of `CCC(C)(C)CC`, the result was inactive. The same measure for `CS(=O)(=O)c1ccc([C@@H](O)[C@@H](COC(=O)CN)NC(=O)C(Cl)Cl)cc1`: “inactive”; for `CN1CCOC(c2ccccc2)c2ccccc2C1` (centres undefined): “inactive”; for `CC(=O)c1ccc(Cl)c(Cl)c1Cl`: “inactive”.

Take `CCOC(=O)CCC(=O)O[C@H]1[C@H](O[C@@H]2[C@@H](C)[C@H](O[C@H]3C[C@@](C)(OC)[C@@H](O)[C@H](C)O3)[C@@H](C)C(=O)O[C@H](CC)[C@@](C)(O)[C@H](O)[C@@H](C)C(=O)[C@H](C)C[C@@]2(C)O)O[C@H](C)C[C@@H]1N(C)C`: the outcome was inactive.

(Values after PubChem BioAssay (EPA / NIEHS).)
